From PubChem BioAssay (NCI)
The panel holds about 83,000 compounds, 20% with a hit somewhere; the sample as a whole holds those more often.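 Activity criterion: percent growth below 10, measured after cells in 96-well plates were exposed to a single compound concentration for 48 hours.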 Calls of active or inactive are those of the source.

system: SK-MEL-2 melanoma; assay: NCI-60 one-dose screen, 48 h (100 = growth as untreated, 0 = no growth, -100 = all killed); details: 10 µM unless noted

Row | Structure (SMILES) | growth
1 | O=C(O)Cc1ccccn1 | 106% (inactive)
2 | CC(C)(C)CC1(C)NC(=O)NC1=O (stereo unspecified) | 166% (inactive)
3 | COc1cc(CC#N)c([N+](=O)[O-])cc1OC | 109% (inactive)
4 | CN(C)CCOC(=O)Nc1ccc(Cc2ccc(NC(=O)OCCN(C)C)cc2)cc1 | 101% [100 µM] (inactive)
5 | Cc1cc2nc(C)c(C)nc2cc1C | 113% (inactive)
6 | CCCCc1ccc2nc(NC(=O)OC)[nH]c2c1 | 44.4% (inactive)
7 | NCC(O)C(O)C(O)C(O)CO (stereo unspecified) | 96.4% (inactive)
8 | CCNc1ccc2ccccc2c1N=Nc1ccc(N=Nc2ccccc2)cc1 | 64.6% (inactive)
9 | O=Cc1ccc(O)c(O)c1 | 103% (inactive)
10 | CC(=O)C1C(=O)C(=O)N(c2cccc([N+](=O)[O-])c2)C1=O (stereo unspecified) | 114% (inactive)
11 | C1Cc2onc(-c3noc4c3CCC4)c2C1 | 124% (inactive)
12 | O=C(O)c1cc(I)ccc1O | 107% (inactive)
13 | C=CCS(C)(=O)=O | 100% (inactive)
14 | O=C(OCc1ccccc1)n1nnc2ccccc21 | 108% (inactive)
15 | CC(=O)N=c1ccc2nc3c(cc(N)c4ccccc43)oc-2c1 | -42.4% (active)
16 | CN1CCCN(C(c2ccccc2)c2ccc(Cl)cc2)CC1 (stereo unspecified) | 117% (inactive)
17 | COc1ccc(/C=C\C(=O)/C=C/c2ccc(OC)cc2)cc1 | 123% (inactive)
18 | CCOC(=O)c1ccc(NC(C)=O)o1 | 99.6% (inactive)
19 | CCOC(=O)c1cc(Cl)c(O)c(Cl)c1 | 106% (inactive)
20 | NNc1ncccn1 | 90.2% (inactive)
21 | CCCC1OC(c2ccco2)OCC1CC (stereo unspecified) | 97.7% (inactive)
